D2 antag: HTS Assay for Allosteric Antagonists of the Human D2 Dopamine Receptor: Primary Screen for Antagonists. 2% of 340,000 active. D(2) dopamine receptor (Homo sapiens), P14416. HEK293 TREx D2 cells, calcium flux, dopamine EC80. AID 485344, 2010. inhibition, % at 10 µM; in the data active means inhibition above about 30%; inactive means below that, where a call was filed; further: 0% is about no effect
Target sequence (P14416 whole entry, looked up): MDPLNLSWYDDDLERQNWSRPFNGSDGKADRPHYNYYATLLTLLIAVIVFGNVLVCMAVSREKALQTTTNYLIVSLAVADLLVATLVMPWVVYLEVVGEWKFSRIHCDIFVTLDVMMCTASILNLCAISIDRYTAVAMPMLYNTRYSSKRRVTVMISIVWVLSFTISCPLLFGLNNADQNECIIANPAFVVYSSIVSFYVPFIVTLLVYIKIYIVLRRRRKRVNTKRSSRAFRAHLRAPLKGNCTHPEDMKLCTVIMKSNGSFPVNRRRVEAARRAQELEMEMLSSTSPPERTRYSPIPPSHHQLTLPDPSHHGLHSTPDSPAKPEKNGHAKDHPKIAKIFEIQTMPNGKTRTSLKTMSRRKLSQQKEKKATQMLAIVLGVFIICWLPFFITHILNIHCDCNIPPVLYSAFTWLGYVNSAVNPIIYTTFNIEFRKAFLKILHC
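Tetracycline-induced HEK293 TREx cells expressing D2 receptor forced-coupled to calcium signalling, loaded with no-wash calcium dye. Compounds added and calcium flux read 180 s, then dopamine added at EC80 and read a further 180 s.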
D2 PAM-1: HTS Assay for Positive Allosteric Modulators of the Human D2 Dopamine Receptor: Primary Screen for Potentiators; D(2) dopamine receptor (Homo sapiens), P14416; HEK293 T-REx D2, calcium flux, EC20 dopamine potentiation; potentiation, % at 10 µM; 0.34% of 340,000 active; AID 485347, 2010;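 active means potentiation over 3 SD above the plate norm, cut at about 30% in these data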; further: 0% is about no effect
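Using a no-wash calcium dye in inducible, force-coupled HEK293 Trex cells expressing D2, we tracked fluorescence each second for 180 s after compound, then for 180 s after EC20 dopamine to detect augmented signalling.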
D2 ag-1: Beta-Arrestin HTS for Positive Allosteric Modulators of the Human D2 Dopamine Receptor: Agonists; activation, % (concentration not given with the values); DiscoveRx PathHunter D2 beta-arrestin, luminescence, 90 min; 100% = 57 uM dopamine signal; 0.084% of 360,000 active; D(2) dopamine receptor (Homo sapiens), P14416; in the data active means activation above about 40%
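Agonist mode: compounds alone added to overnight-plated D2 PathHunter cells for 90 min at 37 C, with 57 uM final dopamine (EC100) defining full response. Beta-arrestin recruitment detected by chemiluminescent reagent, read after 1 h at ambient temperature.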
D2 PAM-2: Beta-Arrestin HTS for Positive Allosteric Modulators of the Human D2 Dopamine Receptor: Potentiators. D(2) dopamine receptor (Homo sapiens), P14416. DiscoveRx D2 beta-arrestin cells, luminescence, 90 min; 100% = 57 uM dopamine signal. potentiation, % (concentration not given with the values). 0.23% of 360,000 active; in the data active means potentiation above about 50%
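D2 cells co-treated with compound plus 50 nM dopamine (EC20) for 90 min at 37 deg C to detect potentiation. Beta-arrestin recruitment was read as enzyme-fragment luminescence after 1 h at ambient temperature. Full response was set by 57 uM dopamine.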
D2 ag-2: HTS Assay for Allosteric Agonists of the Human D2 Dopamine Receptor: Primary Screen for Agonists | D(2) dopamine receptor (Homo sapiens), P14416 | HEK293 T-REx D2 cells, calcium flux agonist mode | activation, % at 2 µM | 0.53% of 340,000 active | AID 485358, 2010;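 active means activation over 3 SD above normal in the single-dose calcium agonist read, cut at about 30% in these data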; further: 0% is about no effect
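Agonism is scored from calcium flux in a force-coupled, inducible HEK293 cell line expressing D2, read kinetically for 180 s after compound addition against dopamine controls.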
The depositor's hits bear a star. Most compounds without a hit are left out; they make up all but 2.4% or so of the library.

Results for Cc1ccc(NC(=O)CCN2C(=O)c3ccccc3C2=O)c(C)c1 ?
D2 ag-1: -2.1; D2 PAM-2: -9.0

What do the screens show for `Cc1ccc(N(C(=O)c2snc(C(N)=O)c2N)C(C(=O)NC2CCCC2)c2ccncc2)cc1` (stereo not given)?
D2 antag: 104.8*; D2 PAM-1: -21.2; D2 ag-1: -2.1; D2 PAM-2: -1.1; D2 ag-2: 0.2

What do the screens show for `COc1ccc(Nc2nc(C)nc3c2nnn3Cc2ccccc2)cc1OC`?
D2 antag: 12.0; D2 PAM-1: 34.5*; D2 ag-1: 2.1; D2 PAM-2: -0.7; D2 ag-2: 0.8

Results for CC1(C)Cc2c(sc3nc(SCC(=O)NCc4ccco4)n(-c4ccccc4)c(=O)c23)CS1 ?
D2 antag: 30.4*; D2 PAM-1: -3.5; D2 ag-1: 0.8; D2 PAM-2: -9.0; D2 ag-2: 0.7

What do the screens show for `Cc1cc(C(F)F)n2nc(C(=O)Nc3c(C)cccc3C)nc2n1`?
D2 PAM-1: -8.5; D2 ag-2: 0.2

Results for O=C(NC1CCN(Cc2ccccc2)CC1)C12CC3CC(CC(C3)C1)C2 ?
D2 antag: 32.0*; D2 PAM-1: -28.9; D2 ag-1: -2.1; D2 PAM-2: -15.9; D2 ag-2: 1.0

How did CC1(C)C(c2cccs2)=[N+]([O-])C2(CCCCC/C2=N\O)N1O (stereo not given) do in these assays?
D2 antag: 5.5; D2 PAM-1: 11.6; D2 ag-1: 5.3; D2 PAM-2: inconclusive; D2 ag-2: -0.9

How did CCCCn1cnc2cc(NCc3ccccc3Cl)ccc21 do in these assays?
D2 PAM-1: -3.5; D2 ag-2: -0.5

How did CCOC(=O)C1=NN(c2ccccc2)C(=O)/C1=C\c1ccc(N(C)C)cc1 do in these assays?
D2 antag: 31.7*; D2 PAM-1: -7.7; D2 ag-1: -2.9; D2 PAM-2: -11.3; D2 ag-2: 0.5

What do the screens show for `Cc1ccccc1Cc1c(C)nc2nc(SCC(=O)NCCCN3CCCCC3)nn2c1C`?
D2 antag: 75.4*; D2 PAM-1: 14.5; D2 ag-1: 4.1; D2 PAM-2: -2.7; D2 ag-2: 0.7

How did CCCc1cc(=O)oc2c3c(cc(OCC(=O)N[C@@H](C)C(=O)O)c12)OC(C)(C)CC3 do in these assays?
D2 antag: 32.9*; D2 PAM-1: 14.4; D2 ag-1: -4.5; D2 PAM-2: -7.7; D2 ag-2: 1.1

What do the screens show for `Cc1ccc(Cl)cc1S(=O)(=O)N1CCC(C(=O)NC2CCN(Cc3ccccc3)CC2)CC1`?
D2 antag: 31.1*; D2 PAM-1: -21.7; D2 ag-1: -3.3; D2 PAM-2: -16.1; D2 ag-2: 2.7

Results for COc1ccc(C(=O)NCc2ccc3c(c2)CCN3C(=O)c2ccc(Cl)cc2)c(OC)c1 ?
D2 PAM-1: 4.0; D2 ag-2: -0.9

What do the screens show for `CC1CC(=O)Nc2ccccc2N1C(=O)COc1cc(Cl)ccc1Cl` (stereo not given)?
D2 antag: 30.4*; D2 PAM-1: -4.3; D2 ag-1: 1.8; D2 PAM-2: -4.4; D2 ag-2: -0.1

What do the screens show for `COc1ccc(-c2cc(=O)oc3cc(OCC(=O)NCCCn4ccnc4)ccc23)cc1`?
D2 antag: -3.5; D2 PAM-1: -2.4; D2 ag-1: 2.0; D2 PAM-2: -18.7; D2 ag-2: -1.0

How did Clc1ccc2oc(-c3ccccn3)nc2c1 do in these assays?
D2 antag: -12.2; D2 PAM-1: 4.2; D2 ag-1: -0.2; D2 PAM-2: 3.8; D2 ag-2: 1.1

Results for CC1CCCN(CC(O)COC(c2ccccc2)c2ccccc2)C1 (stereo not given) ?
D2 antag: 50.2*; D2 PAM-1: -9.7; D2 ag-1: -1.0; D2 PAM-2: -9.9; D2 ag-2: 1.0

How did O=C1CSC(c2cccnc2)N1Cc1cccnc1 (stereo not given) do in these assays?
D2 antag: -17.3; D2 PAM-1: -1.4; D2 ag-1: -2.4; D2 PAM-2: 7.4; D2 ag-2: 0.3

What do the screens show for `COc1cccc(CNS(=O)(=O)c2ccc(S(=O)(=O)N3CCCC3)cc2)c1`?
D2 antag: 12.8; D2 PAM-1: 31.8*; D2 ag-1: -0.6; D2 PAM-2: -2.3; D2 ag-2: -0.6

What do the screens show for `O=C(CSc1nnc(-c2ccc(Cl)cc2)n1-c1ccc(Cl)cc1)N/N=C/c1ccco1`?
D2 antag: -9.4; D2 PAM-1: -8.7; D2 ag-1: 11.3; D2 PAM-2: 17.4; D2 ag-2: -0.6

What do the screens show for `COc1ccc(-c2csc(C3=C(O)CN(Cc4ccc(Cl)cc4)C3=N)n2)cc1OC`?
D2 antag: 73.5*; D2 PAM-1: -17.8; D2 ag-1: 0.6; D2 PAM-2: -20.6; D2 ag-2: 0.5

How did O=C(c1ccc([N+](=O)[O-])o1)N1CCN(Cc2ccccc2)CC1 do in these assays?
D2 antag: 5.5; D2 PAM-1: 3.2; D2 ag-1: 5.6; D2 PAM-2: -22.4; D2 ag-2: -0.2

Results for COc1cc(C(=O)NCC(c2cccs2)S(=O)(=O)c2ccc(F)cc2)cc(OC)c1OC (stereo not given) ?
D2 PAM-1: 5.4; D2 ag-2: 0.4

How did O=C(NCCN1CCc2ccccc2C1)C1CC(=O)N(C2CCCC2)C1 (stereo not given) do in these assays?
D2 antag: 32.6*; D2 PAM-1: 14.4; D2 ag-1: -1.7; D2 PAM-2: -28.0; D2 ag-2: 0.9

How did Cc1nc(NC(=O)CN2CCCCC2)sc1C(=O)N(C)C do in these assays?
D2 antag: 7.0; D2 PAM-1: 3.0; D2 ag-1: -0.9; D2 PAM-2: -0.6; D2 ag-2: -0.2

How did COc1ccc(OC)c(CCNC(=O)c2ccc(NC3=NC4CS(=O)(=O)CC4S3)cc2)c1 (stereo not given) do in these assays?
D2 antag: 34.5*; D2 PAM-1: 19.4; D2 ag-1: -2.8; D2 PAM-2: -3.2; D2 ag-2: 0.0

Results for CC(Sc1nnc(-c2cc3ccccc3o2)n1-c1ccccc1)C(=O)O (stereo not given) ?
D2 antag: 45.0*; D2 PAM-1: -2.9; D2 ag-1: -2.5; D2 PAM-2: 2.5; D2 ag-2: 0.1

Results for COc1ccc(C(=O)N/N=C/c2cn[nH]c2-c2ccc(OC)cc2OC)cc1 ?
D2 antag: 5.0; D2 PAM-1: -30.2; D2 ag-1: -4.8; D2 PAM-2: -37.2; D2 ag-2: -1.7

Results for COc1cccc(N2CCN(C(=O)CN3C(=O)COc4ccc(S(=O)(=O)N5CCC(C)CC5)cc43)CC2)c1 ?
D2 PAM-1: -0.7

How did CC1CCCN(S(=O)(=O)c2ccc(C(=O)Nc3nnc(-c4ccccn4)o3)cc2)C1 (stereo not given) do in these assays?
D2 antag: 34.6*; D2 PAM-1: 10.3; D2 ag-1: 2.4; D2 PAM-2: -7.7; D2 ag-2: 0.1

Source: PubChem
